Test results as given in PubChem BioAssay (NCATS).
Records with an inconclusive call do not appear. Calls of active or inactive are those of the source. Calls come from the whole dose curve; as a rule, active = well fitted curve in the direction sought with a large enough effect; inconclusive = small, poorly fitted or top-dose-only effect, or another doubt; inactive = no such curve, though single readings can be large; an effect the other way counts as inactive or inconclusive.

Key:
[1] = test system: MCC-13; assay: qHTS assay to identify novel small-molecules to repurpose for Merkel cell carcinoma treatment (AID 1296009); conditions: MCC and control cell lines, CellTiter-Glo viability, 72 h; series mostly up to 46 µM; note: nearly all actives have a fitted effect of over 60% in size
Method in brief: (§1)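 qHTS format: cells treated with library compounds in DMSO across 8 (NPC) or 11 (MIPE) concentrations. Readout after 72 hr at 37 degree celsius was CellTiter-Glo luminescence.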

[2] = test system: MCC-26; assay: as above; conditions: MCC and control cell lines, CellTiter-Glo viability, 72 h; series mostly up to 46 µM
Method in brief: as §1

[3] = test system: MKL-1; assay: as above; conditions: MCC and control cell lines, CellTiter-Glo viability, 72 h; series mostly up to 46 µM
Method in brief: as §1

[4] = test system: MKL-2; assay: as above; conditions: MCC and control cell lines, CellTiter-Glo viability, 72 h; series mostly up to 46 µM
Method in brief: as §1

[5] = test system: UISO; assay: as above; conditions: MCC and control cell lines, CellTiter-Glo viability, 72 h; series mostly up to 46 µM
Method in brief: as §1

[6] = test system: WaGa; assay: as above; conditions: MCC and control cell lines, CellTiter-Glo viability, 72 h; series mostly up to 46 µM
Method in brief: as §1

[7] = test system: C33A; assay: Primary qHTS to identify gynecologic anti-cancer compounds using libraries of approved drugs and bioactive compounds (AID 1345084); conditions: Gynecologic cancer cell panel viability, ATPlite luminescence, 48 h; series mostly up to 57.5 µM; note: nearly all actives have a fitted effect of over 55% in size
Method in brief: (§2)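 Luminescence from the ATPlite ATP-monitoring reagent indicates viable cell number; lower signal means cytotoxicity. Cells received compound 16 h after seeding and were exposed for 48 h across five concentrations.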

[8] = test system: CAOV3; assay: as above; conditions: Gynecologic cancer cell panel viability, ATPlite luminescence, 48 h; series mostly up to 57.5 µM
Method in brief: as §2

[9] = test system: CASKI; assay: as above; conditions: Gynecologic cancer cell panel viability, ATPlite luminescence, 48 h; series mostly up to 57.5 µM
Method in brief: as §2

[10] = test system: Es-2; assay: as above; conditions: Gynecologic cancer cell panel viability, ATPlite luminescence, 48 h; series mostly up to 57.5 µM
Method in brief: as §2

[11] = test system: HeLa; assay: as above; conditions: Gynecologic cancer cell panel viability, ATPlite luminescence, 48 h; series mostly up to 57.5 µM
Method in brief: as §2

[12] = test system: Hek293T; assay: as above; conditions: Gynecologic cancer cell panel viability, ATPlite luminescence, 48 h, control line for the selectivity index; series mostly up to 57.5 µM
Method in brief: as §2

[13] = test system: JEG-3; assay: as above; conditions: Gynecologic cancer cell panel viability, ATPlite luminescence, 48 h; series mostly up to 57.5 µM
Method in brief: as §2

[14] = test system: OV90; assay: as above; conditions: Gynecologic cancer cell panel viability, ATPlite luminescence, 48 h; series mostly up to 57.5 µM
Method in brief: as §2

[15] = test system: PA-1; assay: as above; conditions: Gynecologic cancer cell panel viability, ATPlite luminescence, 48 h; series mostly up to 57.5 µM
Method in brief: as §2

[16] = test system: SKOV3; assay: as above; conditions: Gynecologic cancer cell panel viability, ATPlite luminescence, 48 h; series mostly up to 57.5 µM
Method in brief: as §2

[17] = test system: Tov-21-G; assay: as above; conditions: Gynecologic cancer cell panel viability, ATPlite luminescence, 48 h; series mostly up to 57.5 µM
Method in brief: as §2

[18] = test system: Tov112D; assay: as above; conditions: Gynecologic cancer cell panel viability, ATPlite luminescence, 48 h; series mostly up to 57.5 µM
Method in brief: as §2

[19] = Drug repurposing screens with cells derived from glioblastoma tumor samples (AID 1345199); conditions: GBM patient neurospheres viability, ATP luminescence, 48 h; note: nearly all actives have a fitted effect of over 40% in size
Method in brief: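 Four patient lines of CD133+ GBM neurospheres were screened at several concentrations; hits were retested in those lines plus three slower-growing GBM lines, using 48-hour treatment and ATP-based viability.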

[20] = at 45.9 µM (top of the series), tumour line B
[21] = at 45.9 µM (top of the series), tumour line D
[22] = at 46 µM (top of the series), tumour line A
[23] = at 46.1 µM (top of the series), tumour line C
[24] = at 20 µM (top of the series), tumour line C
[25] = at 21.2 µM (top of the series), tumour line B
[26] = at 21.2 µM (top of the series), tumour line D
[27] = at 21.3 µM (top of the series), tumour line A
% is set by controls: 0 for no effect and ±100 for the full control effect.

Cn1c([N+](=O)[O-])cnc1COC(N)=O
inactive: outcome [1] | outcome [2] | outcome [3] | outcome [4] | outcome [5] | outcome [6] | outcome [7] | outcome [8] | outcome [9] | outcome [10] | outcome [11] | outcome [12] | outcome [13] | Potency [14] | outcome [15] | outcome [16] | outcome [17] | outcome [18] | activity, negative = cell killing [19, 20] -9.55% | activity, negative = cell killing [19, 21] -8.48% | activity, negative = cell killing [19, 22] -18.6% | activity, negative = cell killing [19, 23] -20.8%

O=c1[nH]c(=O)c2ccccc2o1
inactive: outcome [1] | outcome [2] | outcome [3] | outcome [4] | outcome [5] | outcome [6] | outcome [7] | outcome [8] | outcome [9] | outcome [10] | outcome [11] | outcome [12] | outcome [13] | Potency [14] | outcome [15] | outcome [16] | outcome [17] | outcome [18] | activity, negative = cell killing [19, 20] -11% | activity, negative = cell killing [19, 21] -4.94% | activity, negative = cell killing [19, 22] -29.8% | activity, negative = cell killing [19, 23] -24.8%

CN[C@@H]1[C@H](O)[C@H](NC)[C@H]2O[C@@]3(O)C(=O)C[C@@H](C)O[C@H]3O[C@@H]2[C@H]1O
inactive: outcome [1] | outcome [2] | outcome [3] | outcome [4] | outcome [5] | outcome [6] | outcome [7] | outcome [8] | outcome [9] | outcome [10] | outcome [11] | outcome [12] | outcome [13] | Potency [14] | outcome [15] | outcome [16] | outcome [17] | outcome [18] | activity, negative = cell killing [19, 24] -1.47% | activity, negative = cell killing [19, 25] -21.3% | activity, negative = cell killing [19, 26] 0.484% | activity, negative = cell killing [19, 27] -6.42%

Nc1ccc(S(=O)(=O)c2ccc(N)cc2)cc1
inactive: outcome [1] | outcome [2] | outcome [3] | outcome [4] | outcome [5] | outcome [6] | outcome [7] | outcome [8] | outcome [9] | outcome [10] | outcome [11] | outcome [12] | outcome [13] | Potency [14] | outcome [17] | outcome [18] | activity, negative = cell killing [19, 20] -14.4% | activity, negative = cell killing [19, 21] 8.15% | activity, negative = cell killing [19, 22] -30% | activity, negative = cell killing [19, 23] -8.46%

Cc1ccc2c(c1)c1c3n2CCNC3CCC1 (stereo not drawn)
inactive: outcome [1] | outcome [2] | outcome [3] | outcome [4] | outcome [5] | outcome [6] | outcome [7] | outcome [8] | outcome [9] | outcome [10] | outcome [11] | outcome [12] | outcome [13] | Potency [14] | outcome [15] | outcome [17] | outcome [18]

CNCc1ccccc1
inactive: outcome [1] | outcome [2] | outcome [3] | outcome [4] | outcome [5] | outcome [6] | outcome [7] | outcome [8] | outcome [9] | outcome [10] | outcome [11] | outcome [12] | outcome [15] | outcome [16] | outcome [17] | outcome [18] | activity, negative = cell killing [19, 20] -13% | activity, negative = cell killing [19, 21] -15.9% | activity, negative = cell killing [19, 22] -19.4% | activity, negative = cell killing [19, 23] -9.99%

CC(CSC(=O)c1ccccc1)C(=O)N1C[C@@H](Sc2ccccc2)C[C@H]1C(=O)O (stereo partly drawn)
inactive: outcome [1] | outcome [2] | outcome [3] | outcome [4] | outcome [5] | outcome [6] | outcome [7] | outcome [8] | outcome [9] | outcome [10] | outcome [11] | outcome [12] | outcome [13] | outcome [15] | outcome [17] | outcome [18] | activity, negative = cell killing [19, 20] -5.59% | activity, negative = cell killing [19, 21] 5.1% | activity, negative = cell killing [19, 22] -20.1% | activity, negative = cell killing [19, 23] -14.7%

CCCCCCCCCCCCCCCCN
inactive: outcome [1] | outcome [2] | outcome [3] | outcome [4] | outcome [5] | outcome [6] | outcome [7] | outcome [8] | outcome [9] | outcome [10] | outcome [11] | outcome [13] | Potency [14] | outcome [15] | outcome [16] | outcome [17] | outcome [18] | activity, negative = cell killing [19, 20] -8.19% | activity, negative = cell killing [19, 21] -19.2% | activity, negative = cell killing [19, 23] -20.5%

CN1CCN(C(=O)C2CCCCC2)CC1
inactive: outcome [1] | outcome [2] | outcome [3] | outcome [4] | outcome [5] | outcome [6] | outcome [7] | outcome [8] | outcome [9] | outcome [10] | outcome [11] | outcome [12] | outcome [13] | Potency [14] | outcome [15] | outcome [17] | outcome [18] | activity, negative = cell killing [19, 20] -7.62% | activity, negative = cell killing [19, 21] -7.41% | activity, negative = cell killing [19, 23] -23.1%

O=C(O)COC(=O)Cc1ccccc1Nc1c(Cl)cccc1Cl
inactive: outcome [1] | outcome [2] | outcome [3] | outcome [4] | outcome [5] | outcome [6] | outcome [7] | outcome [8] | outcome [9] | outcome [10] | outcome [11] | outcome [12] | outcome [13] | Potency [14] | outcome [15] | outcome [17] | outcome [18] | activity, negative = cell killing [19, 24] -2.19% | activity, negative = cell killing [19, 25] -12.4% | activity, negative = cell killing [19, 26] -4.64% | activity, negative = cell killing [19, 27] -12.9%

CC(=O)Nc1ccc(OCCOCCOc2ccc(NC(C)=O)cc2)cc1
inactive: outcome [1] | outcome [2] | outcome [3] | outcome [4] | outcome [5] | outcome [6] | outcome [7] | outcome [8] | outcome [9] | outcome [10] | outcome [11] | outcome [12] | outcome [13] | Potency [14] | outcome [15] | outcome [17] | outcome [18] | activity, negative = cell killing [19, 20] -5.83% | activity, negative = cell killing [19, 23] -16.3%
